Hits are enriched below; roughly 4.5% of the tested compounds scored in any of these assays.
ZTA counter: counter-screen for EBNA-1 inhibitors: inhibitors of Epstein-Barr virus ZTA; inhibition, % at 11 µM; 320,000 tested, 0.15% active; P03206; ZTA-DNA binding, fluorescence polarization; in the data active = inhibition above about 33%
Target sequence (P03206 whole entry, looked up): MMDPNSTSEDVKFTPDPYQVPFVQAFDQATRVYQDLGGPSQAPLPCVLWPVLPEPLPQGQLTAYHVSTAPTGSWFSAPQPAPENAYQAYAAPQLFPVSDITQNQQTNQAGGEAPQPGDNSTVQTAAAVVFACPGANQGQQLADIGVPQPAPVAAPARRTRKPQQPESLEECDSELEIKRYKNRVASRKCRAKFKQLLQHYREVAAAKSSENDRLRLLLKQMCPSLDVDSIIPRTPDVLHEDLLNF
Rpn11 inh: Rpn11 (human) deubiquitinase inhibition. O00487. human 26S proteasome, Ub4-pepOG fluorescence polarization; 20S core pre-blocked with epoxomicin. inhibition, % at 20 µM. 360,000 tested, 0.59% active. AID 588493;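 active = inhibition at 20 µM, scaled to each plate's controls, above about 33%, limit read from the data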
Target sequence (O00487 whole entry, looked up): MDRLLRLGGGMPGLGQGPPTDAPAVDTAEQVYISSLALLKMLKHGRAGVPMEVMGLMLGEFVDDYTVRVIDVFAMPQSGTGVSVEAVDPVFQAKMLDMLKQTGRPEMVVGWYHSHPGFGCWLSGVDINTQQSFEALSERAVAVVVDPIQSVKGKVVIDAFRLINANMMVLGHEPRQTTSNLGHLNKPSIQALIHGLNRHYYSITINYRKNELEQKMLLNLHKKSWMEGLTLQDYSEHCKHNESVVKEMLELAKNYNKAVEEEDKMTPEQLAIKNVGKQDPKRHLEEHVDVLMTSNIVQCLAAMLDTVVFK
TPT1 inhibitor: C. albicans TPT1 enzyme inhibition | recombinant caTPT1, FP RNA substrate dephosphorylation | inhibition, % at 5 µM | 300,000 tested, 0.81% active;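 active = inhibition above the mean of all tested compounds plus 3 SD, set per screening campaign, cut at about 24% in these data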;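 also: plate controls were DMSO alone for no effect and ferristatin control at 100 nM for full effect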
dFosB act: mouse delta FosB homodimer activation | activation, % at 25 µM | P13346 | purified delta FosB, TAMRA-CDK5 oligo fluorescence polarization; percent of positive-control signal above neutral wells | 340,000 tested, 0.99% active;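 active = mean activation above about 17%, with every replicate also reaching it, limit read from the data, passing the limit was not always enough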
GRIN3A LBD mod: modulators (binders) of human NR3A ligand-binding domain. Tm shift relative to glycine control, % at 25 µM. 340,000 tested, 2.5% active. NR3A LBD differential scanning fluorimetry, Tm shift; 0% = protein alone, 100% = glycine-bound protein. AID 1259313;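 active = melting temperature shift of at least 10% of the positive control shift, at one fixed dose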
EBNA-1 inhibitor: blocks EBNA-1 binding to DNA | EBNA-1 DNA binding, fluorescence polarization | inhibition, % at 14.8 µM | 300,000 tested, 0.34% active; in the data active = inhibition above about 28%
Active calls of the source: *; nt = no result given; + = active, no number.

SMILES | ZTA counter | Rpn11 inh | TPT1 inhibitor | dFosB act | GRIN3A LBD mod | EBNA-1 inhibitor
CCc1ccccc1NC(=O)CCS(=O)(=O)c1ccc(OC)cc1 | 20 | 8 | -4 | -3 | 1 | 10
O=C(c1cccc(S(=O)(=O)N2CCCC2)c1)N1CCN(c2ccccc2)CC1 | 3 | 2 | -2 | -9 | -1 | 4
CCOC(=O)[C@H]1[C@H]2COc3ccc(C)cc3[C@@H]2N2C(=O)c3cc(F)c(F)cc3NC(=O)[C@@]12C | -9 | -9 | 2 | 2 | -2 | -11
O=C(COc1ccc(Cl)cc1Cl)Nc1ccccc1NS(=O)(=O)c1cccs1 | 4 | 9 | 1 | 7 | 5 | -5
CCc1ccc(N(C(=O)c2csnn2)C(C(=O)NC(C)(C)CC)c2ccccn2)cc1 (stereo unspecified) | 8 | 3 | 1 | -9 | -1 | 3
O=C(O)CCN1C(=O)/C(=C\c2ccc(-c3nc4ccccc4s3)o2)SC1=S | -4 | + | 41* | -22 | 7 | -8
CC1(C(=O)Nc2cccc(Oc3ccccc3)c2)CCN1Cc1cc2ccccc2o1 (stereo unspecified) | nt | 3 | nt | nt | nt | nt
COc1ccc(OCC(=O)O/N=C(\N)Cc2ccc(Cl)cc2)cc1 | 6 | -1 | -5 | -7 | 15* | 3
COc1cccc(NC(=O)Cn2nnc(C(=O)NCc3ccc4c(c3)OCO4)c2N)c1 | 8 | 15 | -1 | 14 | -2 | -8
CC(C)(C)NC(=O)/C(=C\C=C\c1ccccc1)NC(=O)c1ccc([N+](=O)[O-])cc1 | 1 | -3 | -2 | 0 | 15* | -7
CCCN(C(=O)COC(=O)c1cc(CC)c(C)s1)c1c(N)n(Cc2ccccc2)c(=O)[nH]c1=O | 1 | -4 | 4 | -8 | 1 | -4
OC1CCCN(Cc2cn(Cc3ccccc3)nc2-c2cc3ccccc3o2)C1 (stereo unspecified) | 9 | 0 | -2 | -7 | 0 | 7
COc1cc(/C=N/NC(=O)c2ccc3c(c2)OCO3)ccc1O | nt | 2 | nt | -5 | -12 | nt
CCOc1ccc(N/C=C/C(=O)c2ccccc2)c([N+](=O)[O-])c1 | -1 | -9 | 5 | -7 | 18* | 5
NC(=O)c1ccc(NC(=O)c2cnc3ccccc3n2)cc1 | -5 | -4 | -1 | -10 | 16* | -7
O=C(Nc1ccc(S(=O)(=O)N2CCOCC2)cc1)c1cc(-c2ccccc2O)n[nH]1 | 0 | -1 | 7 | -5 | 27* | -5
CC1CC(CCC(=O)NC(=S)Nc2ccc(Cl)cn2)C(=O)O1 (stereo unspecified) | 9 | 1 | 1 | -3 | 16* | 9
O=C(O)CCN1C(=O)/C(=C/c2cn(-c3ccccc3)nc2-c2cccs2)SC1=S | nt | 34 | nt | -20 | 29* | nt
CCN(CC(=O)Nc1ccc(NC(C)=O)cc1)C(=O)CCCc1c[nH]c2ccccc12 | 0 | -4 | nt | -3 | 0 | nt
O=C(N/N=C/c1c[nH]c2ccccc12)c1ccncc1 | -12 | 3 | -1 | -12 | 7 | -8
COc1ccccc1CNC(=O)COC(=O)c1cccnc1SCC(=O)NCc1ccccc1OC | 2 | 0 | -5 | 41* | -1 | -7
O=C1c2cccc3c([N+](=O)[O-])ccc(c23)C(=O)N1c1ccccn1 | -3 | -35 | 8 | -5 | 2 | 2
S=C(NCCSCc1ccc(Cl)cc1)Nc1ccccc1 | -3 | 5 | 0 | -4 | 12* | -7
CCCCn1c(SCC(=O)NCc2ccco2)nc2c(sc3ccccc32)c1=O | -7 | 2 | 3 | -3 | 1 | -9
COc1ccc(Cn2nnnc2C(CC(C)C)N2CCN(c3ccccc3)CC2)cc1 (stereo unspecified) | 0 | -1 | 1 | -13 | 18* | 10
SMILES | ZTA counter | Rpn11 inh | TPT1 inhibitor | dFosB act | GRIN3A LBD mod | EBNA-1 inhibitor
O=C(O)c1cccc2c1C(=O)c1ccc(N3CCCC3)cc1S2(=O)=O | 3 | 39 | nt | 5 | 1 | nt
O=C(Nc1ccc(Cl)c(C(F)(F)F)c1)c1ccncc1 | 0 | -9 | -1 | -5 | -2 | 10
COc1ccc(C(C)C)cc1S(=O)(=O)N1CCC(C(=O)NCC2CCCO2)CC1 (stereo unspecified) | 14 | -2 | -2 | -7 | 11* | 12
CCOc1ccc(/C=C/C2=Cc3c(sc(NC(=O)CSc4n[nH]c(N)n4)c3C#N)C(C)(C)C2)cc1 | 16 | nt | 57* | 6 | 14* | 23
CN(C)S(=O)(=O)c1cc(C(=O)NCC2CCCO2)c(Cl)cc1Cl (stereo unspecified) | 6 | -4 | 2 | -7 | 18* | -14
O=C(CN(c1ccccc1)S(=O)(=O)c1ccccc1[N+](=O)[O-])Nc1ccccc1C(=O)N1CCOCC1 | 2 | -1 | 5 | -10 | -2 | -12
O=C1NCCN(Cc2ccoc2)C1CC(=O)N(CCO)Cc1ccccc1 (stereo unspecified) | -1 | -2 | -7 | -10 | 4 | -8
CCN(C[C@H]1N[C@@](C)(C(=O)OC)[C@H]2C(=O)N(Cc3ccccc3)C(=O)[C@@H]12)C(=O)NC(C)C | nt | -4 | nt | 3 | 14* | nt
O=C(CCN1C(=O)/C(=C/C=C/c2ccccc2)SC1=S)Nc1cccnc1 | 28 | 37 | 11 | -13 | 0 | 3
CCOc1cc(/C=C2\SC(=O)N(CC(=O)Nc3ccccc3F)C2=O)cc([N+](=O)[O-])c1O | 0 | -7 | 1 | -12 | -2 | -4
O=C(COc1ccccc1C(=O)N/N=C\c1ccc(O)c(O)c1)N/N=C/c1ccc(O)c(O)c1 | -10 | nt | 1 | 8 | 13* | -4
O=C(Nc1ncc(S(=O)(=O)c2ccc([N+](=O)[O-])cc2)s1)c1ccc2ccccc2c1 | 0 | 0 | 1 | -2 | 22* | 3
Nc1c(Cl)ncnc1N/N=C/c1ccnc2ccccc12 | 2 | 0 | 3 | -1 | 13* | 1
O=C(Nc1ccccc1)c1ccc(-c2ccccc2)s1 | -12 | 0 | -1 | -2 | 14* | 5
COc1ccc(CC(=O)NNC(=O)COc2ccc(C)cc2)cc1S(=O)(=O)N1CCOCC1 | -6 | -2 | -3 | -9 | 10* | -11
COc1ccc(NC(=O)COc2ccc(C)cc2)c([N+](=O)[O-])c1 | -1 | nt | 7 | nt | 13* | -5
Cc1ccc(NC(=O)CN2C(=O)NC(Cc3ccccc3)C2=O)cc1Cl (stereo unspecified) | -9 | -2 | nt | 4 | 15* | nt
CCCCNC(=O)CC1Nc2ccccc2NC1=O (stereo unspecified) | -5 | 7 | -8 | -6 | 20* | -3
COc1ccc2c(c1)c(C(C)=O)c(C)n2CCc1ccccc1 | 9 | -1 | -1 | -6 | -2 | -5
CN(C(=O)COC(=O)c1ccccc1Nc1ccccc1)c1c(N)n(Cc2ccccc2)c(=O)[nH]c1=O | -11 | -3 | 2 | -9 | 24* | 3
OCc1ncc(-c2ccccc2)s1 | 18 | 0 | 2 | -5 | 10* | -10
Cc1noc(C)c1S(=O)(=O)N1CCN(c2ccc([N+](=O)[O-])cc2)CC1 | 8 | -3 | 1 | -1 | 1 | -4

From PubChem
